The source of these data is PubChem BioAssay.

Test [1] relates to Human papillomavirus type 1a protein E7 (residues 44-93). Description: small molecules binding HPV E7 44-93 – biochemical, small-molecule microarray, residues 44-93, 635 nm fluorescence, primary screen (AID 1108).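 Also: E7 fragment applied at 1 µg/mL in TBST for 1 h at 4 C; score combines spot fluorescence with its signal to noise ratio.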 The following applies: fluorescence 635 nm, higher = more signal.
Test [2] can be described thus: hepatitis C replication reporter changes, two-sided – Huh7 cells, luciferase reporter, HCV replication inhibitor project, primary screen (AID 1109).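 Also: huh7 hepatoma cells harbouring a luciferase neomycin HCV replicon reporter; luciferase luminescence as measure of HCV replicon replication; test concentration not given here.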 The following applies: Huh7 HCV replicon luciferase reporter, 48 h; higher = more signal.
The target in test [3] is Left-right determination factor 2 (Homo sapiens) (UniProt O00292). Briefly: small molecules binding LEFTY2 protein – biochemical, small-molecule microarray, 635 nm fluorescence scan, primary screen (AID 1110). The note with it: higher = more signal.
For test [4], the target named is Calmodulin-1 (Homo sapiens) (UniProt P0DP23). Description: small molecules binding calmodulin-1 with EGTA – biochemical, small-molecule microarray, Cy5-labelled CALM1, profiling panel (AID 1111).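 Also: labelled calmodulin applied in Tris saline Tween buffer holding calcium plus EGTA and DTT.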 The note with it: Cy5-CALM1 binding fluorescence, higher = more signal.
The target is the same in test [5]. Description: small molecules binding Ca-loaded calmodulin-1 – biochemical, small-molecule microarray, Cy5-labelled CALM1, plus calcium, artefact control for SMM control-protein annotation, profiling panel (AID 1112).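 Also: score merges spot fluorescence with signal to noise from triplicate slides.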 The note with it: Cy5-CALM1 binding fluorescence, higher = more signal.
Test [6] in a line: probe aWnt5a binding to arrayed compounds – biochemical, biotinylated probe, 635/667 nm fluorescence, primary screen (AID 1113).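 Also: score merges 667 nm fluorescence intensity with signal-to-noise per printed feature.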 The note with it: small-molecule microarray, higher = more signal.
Test [7] can be described thus: probe aShh binding to arrayed compounds – biochemical, biotinylated probe, 635/667 nm fluorescence, primary screen (AID 1114).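 Also: probe is biotin-labelled aShh protein from a stem cell growth factor screen; measures binding of labelled protein to compounds printed on the slide; score merges feature fluorescence at 667 nm with signal-to-noise.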 The note with it: small-molecule microarray, higher = more signal.
A short description of test [8]: probe aNog binding to arrayed compounds – biochemical, biotinylated probe, 635/667 nm fluorescence, primary screen (AID 1115).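 Also: probe is biotinylated aNog protein used at 0.15 µg/mL for 1 h at 4 C; z-score combines 667 nm fluorescence of each spot with its signal to noise.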 The following applies: small-molecule microarray, higher = more signal.
Test [9] has as its target Torsin-1A-interacting protein 1 (Homo sapiens) (UniProt Q5JTV8). Briefly: compound microarray binding of lysate hLAP1 – cell lysate, small-molecule microarray, COS7 lysate, 635/667 nm fluorescence, primary screen (AID 1116). The note with it: 635 nm fluorescence, higher = more signal.
For test [10], the target named is Alpha-bungarotoxin (Bungarus multicinctus) (UniProt P60615). Briefly: compounds binding labelled alpha-BTX control protein – biochemical, small-molecule microarray, Alexa647 label, 635/667 nm fluorescence, artefact control for SMM control protein annotation, profiling panel (AID 1117). The following applies: alpha-BTX-A647 binding fluorescence, higher = more signal.

Test [11] addresses Albumin (Bos taurus) (UniProt P02769). Description: compounds binding labelled BSA control protein – biochemical, small-molecule microarray, Alexa647 label, 635/667 nm fluorescence, artefact control for SMM control protein annotation, profiling panel (AID 1118).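 Also: score merges 667 nm emission intensity and signal-to-noise per printed compound spot.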 The following applies: BSA-A647 binding, fluorescence 635 nm, higher = more signal.
Test [12] in a line: probe aXIP binding to arrayed compounds – biochemical, NeuroSMM set, 635/667 nm fluorescence, primary screen (AID 1119).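 Also: probe is the protein aXip251-270 applied at 1 µg/mL to compound-printed slides; binding of probe to printed compounds measured as 667 nm fluorescence plus signal to noise.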 The following applies: small-molecule microarray, higher = more signal, called active from +8 up or from −8 down.
Test [13] in a line: probe aNOTCH3 binding on compound microarray – biochemical, small-molecule microarray, 635/667 nm fluorescence, primary screen (AID 1120).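 Also: probe is a biotin-tagged antibody raised against NOTCH3 rather than NOTCH3 protein; score merges spot fluorescence near 667 nm with spot signal to noise.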 The note with it: higher = more signal.
A short description of test [14]: probe aNOTCH2 binding on compound microarray – biochemical, small-molecule microarray, 635/667 nm fluorescence, primary screen (AID 1121).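 Also: score merges feature fluorescence read at 667 nm with its signal to noise.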 The following applies: higher = more signal.
In test [15] the target is Carbonic anhydrase 2 (Homo sapiens) (UniProt P00918). Description: compounds binding carbonic anhydrase 2 – biochemical, small-molecule microarray, Alexa647-labelled CAII, profiling panel (AID 1122). The note with it: CAII-A647 binding fluorescence, higher = more signal.
Test [16] is described as follows: COS7 lysate on small-molecule microarray, probe aHis, 635 nm (AID 1123).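 Also: z-score combines 667nm fluorescence intensity with signal-to-noise per printed compound spot.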 The note with it: COS7 cell lysate, fluorescence, higher = more signal.
Test [17] is described as follows: probe aLAP1 signal on lysate-treated microarray – cell lysate, small-molecule microarray, COS7 lysate, primary screen (AID 1124).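 Also: lysate comes from COS7 cells expressing LAP1 and is applied at 0.3 µg/mL; score merges spot fluorescence near 667 nm with signal-to-noise over triplicate slides.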 The note with it: probe aLAP1, fluorescence, higher = more signal.
For test [18], the system named is Sam68 (KHDRBS1). Briefly: compounds binding KHDRBS1 protein – biochemical, small-molecule microarray, 635 nm fluorescence, primary screen (AID 1125).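 Also: score merges 667 nm channel intensity with signal to noise over triplicate slides.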 The note with it: higher = more signal.
For test [19], the system named is Chordin-like protein 2 (CHRDL2). Briefly: compounds binding chordin-like 2 – biochemical, small-molecule microarray, 635 nm fluorescence, primary screen (AID 1126).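 Also: printed compound slides probed with Chrdl2 protein at 4 µg/mL for 1 h at 4 C; score merges 667 nm emission intensity with signal to noise over three replicate slides.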 The following applies: fluorescence 635 nm, higher = more signal.
The target in test [20] is Concanavalin-A (Canavalia ensiformis) (UniProt P02866). Briefly: compounds binding concanavalin A lectin – biochemical, small-molecule microarray, Alexa647 label, 635 nm, artefact control for SMM control protein annotation, primary screen (AID 1127).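 Also: z combines 667 nm emission intensity with signal-to-noise across three replicate slides.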 The note with it: ConA-A647 binding fluorescence, higher = more signal.

Structures are written as SMILES. Activity calls are given as the source filed them.

Sequence of Concanavalin-A (Canavalia ensiformis) (P02866 whole entry, looked up): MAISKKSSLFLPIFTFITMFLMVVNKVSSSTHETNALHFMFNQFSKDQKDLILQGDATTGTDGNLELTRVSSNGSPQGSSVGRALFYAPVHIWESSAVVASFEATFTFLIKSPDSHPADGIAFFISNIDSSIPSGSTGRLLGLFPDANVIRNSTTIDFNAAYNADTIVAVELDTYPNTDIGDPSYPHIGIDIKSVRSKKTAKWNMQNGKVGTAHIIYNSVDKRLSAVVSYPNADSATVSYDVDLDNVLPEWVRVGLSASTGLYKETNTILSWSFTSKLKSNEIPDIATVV
Sequence of Torsin-1A-interacting protein 1 (Homo sapiens) (Q5JTV8 whole entry, looked up): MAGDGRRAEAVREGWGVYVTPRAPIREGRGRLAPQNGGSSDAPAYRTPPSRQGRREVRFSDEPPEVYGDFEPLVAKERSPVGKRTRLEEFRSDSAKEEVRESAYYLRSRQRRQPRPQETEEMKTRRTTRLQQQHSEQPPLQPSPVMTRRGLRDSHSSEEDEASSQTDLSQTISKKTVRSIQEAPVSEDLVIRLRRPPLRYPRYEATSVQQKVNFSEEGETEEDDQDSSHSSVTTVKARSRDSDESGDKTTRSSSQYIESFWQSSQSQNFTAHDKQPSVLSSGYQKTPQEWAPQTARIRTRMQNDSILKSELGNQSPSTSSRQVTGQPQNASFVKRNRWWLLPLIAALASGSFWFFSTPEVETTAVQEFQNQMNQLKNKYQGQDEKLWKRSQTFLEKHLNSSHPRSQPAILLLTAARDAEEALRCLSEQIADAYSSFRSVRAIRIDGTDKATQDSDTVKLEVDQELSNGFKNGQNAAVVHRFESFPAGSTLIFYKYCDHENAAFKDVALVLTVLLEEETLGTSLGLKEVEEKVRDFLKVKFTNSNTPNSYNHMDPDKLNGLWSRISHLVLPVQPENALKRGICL
Sequence of Left-right determination factor 2 (Homo sapiens) (O00292 whole entry, looked up): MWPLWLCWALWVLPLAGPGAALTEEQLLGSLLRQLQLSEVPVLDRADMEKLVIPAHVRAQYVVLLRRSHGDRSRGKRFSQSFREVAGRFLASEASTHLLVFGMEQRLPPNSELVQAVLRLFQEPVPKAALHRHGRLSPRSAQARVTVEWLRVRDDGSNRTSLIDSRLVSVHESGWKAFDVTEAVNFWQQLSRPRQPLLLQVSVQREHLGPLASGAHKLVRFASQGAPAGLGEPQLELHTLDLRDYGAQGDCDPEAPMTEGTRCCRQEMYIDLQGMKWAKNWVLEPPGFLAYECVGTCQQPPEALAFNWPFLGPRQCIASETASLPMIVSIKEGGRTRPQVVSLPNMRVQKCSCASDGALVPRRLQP
Sequence of Albumin (Bos taurus) (P02769 whole entry, looked up): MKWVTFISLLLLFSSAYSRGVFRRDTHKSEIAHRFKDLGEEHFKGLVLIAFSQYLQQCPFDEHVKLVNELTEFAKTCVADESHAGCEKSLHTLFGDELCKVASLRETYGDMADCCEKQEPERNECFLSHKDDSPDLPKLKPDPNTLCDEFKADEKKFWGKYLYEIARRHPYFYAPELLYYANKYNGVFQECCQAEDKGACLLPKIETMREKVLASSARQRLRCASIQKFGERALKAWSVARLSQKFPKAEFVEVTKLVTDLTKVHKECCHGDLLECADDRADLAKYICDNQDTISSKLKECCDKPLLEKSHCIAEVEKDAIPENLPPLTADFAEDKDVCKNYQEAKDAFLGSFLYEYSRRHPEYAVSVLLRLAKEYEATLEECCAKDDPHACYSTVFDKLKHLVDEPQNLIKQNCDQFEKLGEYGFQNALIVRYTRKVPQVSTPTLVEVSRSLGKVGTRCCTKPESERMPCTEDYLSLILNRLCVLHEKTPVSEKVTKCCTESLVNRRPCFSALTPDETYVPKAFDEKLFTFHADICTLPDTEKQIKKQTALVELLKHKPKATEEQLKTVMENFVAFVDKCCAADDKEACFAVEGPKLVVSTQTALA
Sequence of Alpha-bungarotoxin (Bungarus multicinctus) (P60615 whole entry, looked up): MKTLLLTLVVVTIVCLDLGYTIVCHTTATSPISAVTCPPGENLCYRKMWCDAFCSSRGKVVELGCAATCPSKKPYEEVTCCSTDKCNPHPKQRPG

Turning to `COCCOC(=O)N1C(=O)[C@@]2(c3cc(C#CCCO)ccc31)[C@H](c1ccc(OCCO)cc1)N1[C@H](c3ccccc3)[C@H](c3ccccc3)OC(=O)[C@H]1[C@@H]2C(=O)N1CCN(c2ncccn2)CC1`, the composite z-score was 1.37 in test [1]; 0.781 in [3]; 1.33 in test [4]; -0.243 in [5]; -0.131 in test [6]; -0.0035 in [7]. For the same compound, the composite z-score in test [8] was -0.483; in [9], 0.398; in test [10], 0.582; in [11] it was 0.679; in test [13], 0.162; in [14] it was -0.161. For the same compound, the composite z-score came to 0.31 in test [15]; 2.03 in test [16]; 0.602 in test [17]; 1.29 in test [18]; 0.718 in test [19]; 1.15 in [20]. Moreover, in test [2], the z-score was -1.46. The composite Z-score in test [12] was -0.114 (inactive).
Consider `CCCCCN1CC=CC23O[C@@H]4/C=C\CCCOC(=O)C4[C@H]2C(=O)N(C(CO)C(C)C)[C@@H]3C1=O` (stereo not given in full), for which the composite z-score in [1] is -0.453; in test [3], -0.358; in [4] it was -0.33; in [5], -0.272; in [6], -0.0107; in test [7], -0.416. Moreover, the composite z-score in [8] was -0.158; in test [9] it was 0.174; in [10], -0.0063; in test [11], 1; in test [13] it was -0.139; in test [14] it was -0.14. The composite z-score in test [15] was 0.819; in test [16], -0.168; in [17], -0.12; in test [18], -0.656; in test [19] it was -0.718; in test [20] it was -0.574. The same compound registered a z-score in test [2] of 0.568. Besides, the composite Z-score in test [12] is 0.586 (inactive).
For `O=C1C[C@]2(c3ccc([N+](=O)[O-])cc3)C(=O)N(CCN3CCOCC3)c3cc(CO)ccc3[C@H]2N1C1CCCCC1`, the composite z-score in test [1] was -1.26; in [3] it was -0.91; in test [4], -0.146; in test [5], 0.0884; in test [6], -0.363; in test [7], -0.211. Besides, the composite z-score in test [8] was -0.405; in [9], -0.308; in test [10], -0.251; in test [11] it was 0.883; in test [13], -0.221; in test [14], -0.0904. The composite z-score in [15] was 0.646; in [16], 0.294; in test [17] it was -0.467; in test [18], 0.197; in [19], -0.337; in test [20] it was -0.172. The z-score in [2] is -0.809. Moreover, the composite Z-score in [12] was -0.598 (inactive).
Regarding `[N-]=[N+]=NCc1ccccc1[C@@H]1OC(c2ccc(OCCCO)cc2)=N[C@]1(CCS(=O)(=O)c1ccccc1)C(=O)NCCN1CCOCC1`, the composite z-score in test [1] was 1.5; in test [3], 0.623; in test [4], 1.65; in test [5] it was -0.173; in [6], 0.132; in test [7], 0.323. The composite z-score in test [8] amounted to 1.17; in test [9], 2.04; in test [10], 1.95; in test [11], 0.899; in test [13] it was 0.576; in [14], 0.0476. Also, the composite z-score turned out to be 0.634 in test [15]; 2.86 in test [16]; 0.623 in test [17]; 1.3 in [18]; 0.207 in [19]; 1.1 in test [20]. In test [2], the z-score was -0.351. For the same compound, in [12], the composite Z-score is 1.31 (inactive).
For `CN(C)CCCNC(=O)[C@@]1(C)c2ccccc2C(=O)N(Cc2cc(F)cc(C(F)(F)F)c2)[C@H]1c1ccc(CO)cc1`, the composite z-score in [1] was -0.0947; in [3] it was -1.66; in [4], -0.483; in test [5] it was -0.643; in test [6], -0.251; in test [7], 0.0121. Further, the composite z-score in test [8] is 0.338; in test [9], -0.94; in test [10], 1.32; in test [11] it was 0.56; in [13], -0.159; in [14] it was -0.0895. The composite z-score in test [15] was 0.769; in test [16], -0.065; in [17], 0.457; in test [18] it was 0.303; in test [19], -1.66; in test [20] it was -0.282. The z-score in [2] was -1.8. In addition, in test [12], the composite Z-score is 0.101 (inactive).
`C#CCNC(=O)[C@H](Cc1ccccc1)NC(=O)CCC(=O)O`: the composite z-score in [1] is -0.665; in [3], -0.0677; in test [4] it was -1.48; in [5] it was -0.834; in [6], -0.12; in [7], -0.214. Also, the composite z-score in test [8] is -0.501; in test [9], 0.409; in [10] it was -0.368; in test [11], -1.09; in [13], -0.262; in [14], -0.161. Moreover, the composite z-score in [15] is -0.124; in test [16], -0.301; in [17] it was 0.236; in [18], -1.74; in test [19], -0.471; in test [20] it was -1.83. The z-score in test [2] was -0.25. The composite Z-score in [12] was 1.42 (inactive).
